Experimental findings from PubChem BioAssay (EPA / NIEHS) are described below.

Inconclusive results are not listed. Calls of active or inactive are those of the source. How the source made its calls, unless noted: active means hit-call score of the fitted dose curve at least 0.9, where 1 is the maximum; inconclusive means response in the unintended direction; inactive means score below 0.9.

Experiment [1] concerns the target human RAR-related Orphan Receptor gamma (RORg), RORC (gene 6097) (UniProt P51449). Briefly: ATG_RORg_TRANS: Attagene TRANS-FACTORIAL HepG2 Assay for human RAR-related Orphan Receptor gamma (RORg) (AID 2283011). In outline:
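Reporter transcripts from a transfected RORg-GAL4 chimera in HepG2 cells were quantified 24 h after dosing by RT-PCR, 6-FAM labelling, HpaI digestion and capillary electrophoresis; increases over DMSO baseline were fitted.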

Experiment [2] concerns the target human Vitamin D Receptor (VDR), VDR (gene 7421) (UniProt P11473). In words: ATG_VDR_TRANS: Attagene TRANS-FACTORIAL HepG2 Assay for human Vitamin D Receptor (VDR) (AID 2283022). In outline: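 Transactivation by an exogenous VDR-Gal4 chimera in transiently transfected HepG2 cells was measured as reporter transcript level 24 hours after chemical treatment. RT-PCR products were analysed by capillary electrophoresis and fitted in the positive direction relative to DMSO.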

The target in experiment [3] is human Thyroid Receptor alpha (THRa1), THRA (gene 7067) (UniProt P10827). In words: ATG_THRa1_TRANS: Attagene TRANS-FACTORIAL HepG2 Assay for human Thyroid Receptor alpha (THRa1) (AID 2283014). The gist of the method:
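Transcripts from GAL4-UAS-driven reporters, measured after 24 h compound exposure by RT-PCR plus capillary electrophoresis of 6-FAM-labeled fragments, were fitted for gain of signal relative to DMSO. Cells: transiently transfected HepG2 expressing NR-Gal4 chimeras.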

Experiment [4] has as its target Retinoic acid receptor RXR-alpha (Homo sapiens) (UniProt P19793). In words: ATG_RXRa_TRANS: Attagene TRANS-FACTORIAL HepG2 Assay for human Retinoid X Receptor alpha (RXRa) (AID 2283012). The gist of the method:
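Measures exogenous chimeric NR-GAL4 activity in transfected HepG2 liver cells after 24 h of dosing. Induced reporter mRNA was detected by RT-PCR with capillary electrophoresis, and gain of signal was analysed against DMSO.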

Experiment [5] has as its target human Retinoid X Receptor beta (RXRb), RXRB (gene 6257) (UniProt P28702). Briefly: ATG_RXRb_TRANS: Attagene TRANS-FACTORIAL HepG2 Assay for human Retinoid X Receptor beta (RXRb) (AID 2283013). The gist of the method:
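Chimeric receptor-Gal4 activity was assessed in transiently transfected human HepG2 cells after 24 h exposure. Transcripts from GAL4-UAS reporters were quantified by fluorescent RT-PCR and capillary electrophoresis, with DMSO as negative control and baseline.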

Read-out in experiment [6]: E-selectin (Homo sapiens) (UniProt P16581)
Briefly: BSK_3C_Eselectin: BioMAP Diversity Plus: 3C Assay for Eselectin Biomarker Activity (AID 2283015; active means hit-call score of the fitted dose curve at least 0.9, where 1 is the maximum; inactive means score below 0.9). Conditions: primary human endothelial cells (HUVEC); actives raise or lower the signal. The gist of the method:
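E-selectin ELISA readout, fitted bidirectionally relative to DMSO, taken 24 h post-dosing in HUVEC cultures of the 3C system. Overt cytotoxicity tracked with sulforhodamine B staining of parallel wells.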

Read-out in experiment [7]: Interleukin-1 alpha (IL1a), IL1A (gene 3552)
Briefly: BSK_BE3C_IL1a: BioMAP Diversity Plus: BE3C Assay for Interleukin-1 alpha (IL1a) Biomarker Activity (AID 2283016; active means hit-call score of the fitted dose curve at least 0.9, where 1 is the maximum; inactive means score below 0.9). As to conditions: primary human bronchial epithelial cells; actives raise or lower the signal. The gist of the method: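 Signal from IL-1a ELISA, taken 24 h after chemical dosing of human bronchial epithelial cells, is compared with DMSO as baseline using bidirectional curve fitting.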

Read-out in experiment [8]: Monocyte Chemoattractant Protein-1 (MCP1), CCL2 (gene 6347)
Briefly: BSK_3C_MCP1: BioMAP Diversity Plus: 3C Assay for Monocyte Chemoattractant Protein-1 (MCP1) Biomarker Activity (AID 2283017; active means hit-call score of the fitted dose curve at least 0.9, where 1 is the maximum; inactive means score below 0.9). As to conditions: primary human endothelial cells (HUVEC); actives raise or lower the signal. In outline: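 MCP-1 was measured by ELISA 24 h after dosing in primary HUVEC 3C cultures and fitted in both directions relative to DMSO; cytotoxicity was checked by SRB total-protein staining in parallel wells.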

Read-out in experiment [9]: Monocyte Chemoattractant Protein-1 (MCP1), CCL2 (gene 6347)
In words: BSK_4H_MCP1: BioMAP Diversity Plus: 4H Assay for Monocyte Chemoattractant Protein-1 (MCP1) Biomarker Activity (AID 2283018; active means hit-call score of the fitted dose curve at least 0.9, where 1 is the maximum; inactive means score below 0.9). As to conditions: primary human endothelial cells (HUVEC); actives raise or lower the signal. In outline: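 Endothelial cells from umbilical vein were treated with test chemical, then after 24 h MCP-1 levels were quantified by ELISA; endpoint values came from bidirectional fitting with DMSO as baseline of activity.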

Read-out in experiment [10]: Human Leukocyte Antigen - DR isotype (HLADR), HLA-DRA (gene 3122)
In words: BSK_3C_HLADR: BioMAP Diversity Plus: 3C Assay for Human Leukocyte Antigen - DR isotype (HLADR) Biomarker Activity (AID 2283019; active means hit-call score of the fitted dose curve at least 0.9, where 1 is the maximum; inactive means score below 0.9). As to conditions: primary human endothelial cells (HUVEC); actives raise or lower the signal. The gist of the method:
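Bidirectional fitting against DMSO was applied to the HLA-DR ELISA signal from human umbilical vein endothelial cells, 24 h post-dose. Cytotoxicity came from parallel SRB total-protein staining; 3C proliferation was counted by SRB at 48 h.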

Read-out in experiment [11]: Interleukin-8 (IL8), CXCL8 (gene 3576)
In words: BSK_3C_IL8: BioMAP Diversity Plus: 3C Assay for Interleukin-8 (IL8) Biomarker Activity (AID 2283020; active means hit-call score of the fitted dose curve at least 0.9, where 1 is the maximum; inactive means score below 0.9). As to conditions: primary human endothelial cells (HUVEC); actives raise or lower the signal. The gist of the method: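 Endothelial primary cells of human umbilical vein origin are dosed with chemical; after 24 h the IL-8 biomarker is measured by ELISA, and concentration–response is fitted in both directions versus DMSO.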

Read-out in experiment [12]: Monokine induced gamma interferon (MIG), CXCL9 (gene 4283)
In words: BSK_3C_MIG: BioMAP Diversity Plus: 3C Assay for Monokine induced gamma interferon (MIG) Biomarker Activity (AID 2283021; active means hit-call score of the fitted dose curve at least 0.9, where 1 is the maximum; inactive means score below 0.9;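 further: MIG protein level measured by immunoassay in the treated endothelial cultures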). Conditions: primary human endothelial cells (HUVEC); actives raise or lower the signal. In outline: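 Endothelial primary cells (human umbilical vein) are dosed with test chemical in the 3C system. MIG levels are measured by ELISA at 24 h and fitted in both directions relative to DMSO.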

The nature of experiment [13]: BSK_3C_SRB: Viability Assessment in the BioMAP Diversity Plus: 3C Assay (AID 2283023; active means hit-call score of the fitted dose curve at least 0.9, where 1 is the maximum; inactive means score below 0.9;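 further: fitted both ways against DMSO so a hit may be signal rise or drop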). As to conditions: primary human endothelial cells (HUVEC). The gist of the method: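 Cytotoxicity readout in parallel HUVEC 3C cultures: after 24 h compound exposure, cells fixed with 10% TCA, stained with 0.1% SRB and read at 560 nm. Gain or loss relative to DMSO fitted.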
Read-out in experiment [14]: Matrix Metallopeptidase 1 (MMP1), MMP1 (gene 4312)
Briefly: BSK_BE3C_MMP1: BioMAP Diversity Plus: BE3C Assay for Matrix Metallopeptidase 1 (MMP1) Biomarker Activity (AID 2283024; active means hit-call score of the fitted dose curve at least 0.9, where 1 is the maximum; inactive means score below 0.9). Conditions: primary human bronchial epithelial cells; actives raise or lower the signal. In outline: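 MMP1 signal, measured by ELISA after a 24 h chemical exposure of human primary bronchial epithelial cells, is analysed with bidirectional fitting using DMSO as negative control.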

Experiment [15] can be described thus: BSK_3C_Vis: BioMAP Diversity Plus: 3C Assay for Morphology Visualization (AID 2283025; active means hit-call score of the fitted dose curve at least 0.9, where 1 is the maximum; inactive means score below 0.9;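 further: fitted both ways so gain or loss versus DMSO counts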). As to conditions: primary human endothelial cells (HUVEC). In outline:
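Morphology read by light microscopy serves as a background control for the multiplexed 3C assay in human umbilical vein endothelial cells, taken 24 h after dosing, with DMSO as the negative control and bidirectional curve fitting.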

Experiment [16] can be described thus: BSK_4H_SRB: Viability Assessment in the BioMAP Diversity Plus: 4H Assay (AID 2283027; active means hit-call score of the fitted dose curve at least 0.9, where 1 is the maximum; inactive means score below 0.9;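 further: cells exposed to compound for 24 h before staining; curves fitted both ways versus DMSO so AC50 may be loss or gain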). As to conditions: primary human endothelial cells (HUVEC). In outline: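 Cytotoxicity read-out in primary human endothelial cells: after 24 h compound exposure, cells were TCA-fixed (10%), stained with 0.1% SRB and absorbance taken at 560 nm. Values fitted in both directions relative to DMSO.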

A short description of experiment [17]: BSK_BE3C_SRB: Viability Assessment in the BioMAP Diversity Plus: BE3C Assay (AID 2283028; active means hit-call score of the fitted dose curve at least 0.9, where 1 is the maximum; inactive means score below 0.9;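 further: fitted both ways so AC50 may mark signal gain or loss versus DMSO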). As to conditions: primary human bronchial epithelial cells. In outline: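 Cytotoxicity read-out: SRB (0.1%) staining of TCA-fixed (10%) human lung bronchial epithelial cells, absorbance 560 nm, 24 h post-dosing. Curves fitted both directions relative to DMSO.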
Read-out in experiment [18]: Thrombomodulin, THBD (gene 7056)
Briefly: BSK_3C_Thrombomodulin: BioMAP Diversity Plus: 3C Assay for Thrombomodulin Biomarker Activity (AID 2283029; active means hit-call score of the fitted dose curve at least 0.9, where 1 is the maximum; inactive means score below 0.9). Conditions: primary human endothelial cells (HUVEC); actives raise or lower the signal. In outline:
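Endothelial cells from umbilical vein are dosed with test chemical and incubated 24 h. Thrombomodulin is then quantified by ELISA, with DMSO serving as negative control and activity baseline.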

Read-out in experiment [19]: Urokinase-type plasminogen activator receptor (uPAR), PLAUR (gene 5329)
Briefly: BSK_4H_uPAR: BioMAP Diversity Plus: 4H Assay for Urokinase-type plasminogen activator receptor (uPAR) Biomarker Activity (AID 2283030; active means hit-call score of the fitted dose curve at least 0.9, where 1 is the maximum; inactive means score below 0.9). Conditions: primary human endothelial cells (HUVEC); actives raise or lower the signal. In outline:
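uPAR level read by ELISA on HUVEC cultures (BioMAP 4H) 24 h post-dosing, analyzed for gain or loss relative to DMSO. Parallel SRB staining assessed overt cytotoxicity.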

Chain of human RAR-related Orphan Receptor gamma (RORg), RORC (gene 6097) (P51449 whole entry, looked up, the tested form may be a part): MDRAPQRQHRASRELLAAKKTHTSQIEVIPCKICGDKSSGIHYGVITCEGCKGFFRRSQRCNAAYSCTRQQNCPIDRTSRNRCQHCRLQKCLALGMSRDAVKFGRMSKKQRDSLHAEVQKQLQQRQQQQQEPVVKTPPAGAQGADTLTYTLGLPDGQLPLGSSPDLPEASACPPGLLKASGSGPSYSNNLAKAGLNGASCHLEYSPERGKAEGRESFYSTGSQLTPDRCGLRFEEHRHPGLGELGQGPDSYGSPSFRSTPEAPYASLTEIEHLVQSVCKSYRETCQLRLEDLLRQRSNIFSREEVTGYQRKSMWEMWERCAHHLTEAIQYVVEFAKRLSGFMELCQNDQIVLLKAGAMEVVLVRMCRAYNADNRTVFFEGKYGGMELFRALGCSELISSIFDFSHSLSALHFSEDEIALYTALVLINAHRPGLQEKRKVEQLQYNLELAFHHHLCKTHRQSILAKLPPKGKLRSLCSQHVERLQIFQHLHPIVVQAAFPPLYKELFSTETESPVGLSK
Chain of human Vitamin D Receptor (VDR), VDR (gene 7421) (P11473 whole entry, looked up, the tested form may be a part): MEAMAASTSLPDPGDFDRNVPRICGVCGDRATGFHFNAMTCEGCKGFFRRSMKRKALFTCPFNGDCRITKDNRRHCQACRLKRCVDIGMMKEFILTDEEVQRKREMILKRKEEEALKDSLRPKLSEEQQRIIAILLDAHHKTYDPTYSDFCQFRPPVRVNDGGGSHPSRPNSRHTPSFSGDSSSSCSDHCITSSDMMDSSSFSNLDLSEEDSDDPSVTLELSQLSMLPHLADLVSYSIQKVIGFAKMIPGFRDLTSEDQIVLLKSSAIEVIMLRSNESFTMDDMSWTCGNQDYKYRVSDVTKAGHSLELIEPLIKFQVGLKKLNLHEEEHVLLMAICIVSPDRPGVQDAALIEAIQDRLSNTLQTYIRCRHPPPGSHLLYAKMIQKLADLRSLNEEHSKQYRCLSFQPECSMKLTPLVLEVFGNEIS
Chain of human Thyroid Receptor alpha (THRa1), THRA (gene 7067) (P10827 whole entry, looked up, the tested form may be a part): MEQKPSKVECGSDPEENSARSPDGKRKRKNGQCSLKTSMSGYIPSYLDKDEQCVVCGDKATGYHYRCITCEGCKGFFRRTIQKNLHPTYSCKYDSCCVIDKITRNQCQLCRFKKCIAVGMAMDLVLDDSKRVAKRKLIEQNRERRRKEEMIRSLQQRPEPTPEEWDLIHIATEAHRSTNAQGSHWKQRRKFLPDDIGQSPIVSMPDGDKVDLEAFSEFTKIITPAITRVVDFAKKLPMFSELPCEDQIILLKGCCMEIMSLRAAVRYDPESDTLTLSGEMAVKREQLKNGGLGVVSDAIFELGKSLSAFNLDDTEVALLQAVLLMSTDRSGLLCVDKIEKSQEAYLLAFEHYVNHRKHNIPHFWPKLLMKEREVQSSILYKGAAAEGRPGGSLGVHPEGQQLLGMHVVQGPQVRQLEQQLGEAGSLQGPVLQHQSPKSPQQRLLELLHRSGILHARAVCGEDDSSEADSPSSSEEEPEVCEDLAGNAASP
Chain of human Retinoid X Receptor beta (RXRb), RXRB (gene 6257) (P28702 whole entry, looked up, the tested form may be a part): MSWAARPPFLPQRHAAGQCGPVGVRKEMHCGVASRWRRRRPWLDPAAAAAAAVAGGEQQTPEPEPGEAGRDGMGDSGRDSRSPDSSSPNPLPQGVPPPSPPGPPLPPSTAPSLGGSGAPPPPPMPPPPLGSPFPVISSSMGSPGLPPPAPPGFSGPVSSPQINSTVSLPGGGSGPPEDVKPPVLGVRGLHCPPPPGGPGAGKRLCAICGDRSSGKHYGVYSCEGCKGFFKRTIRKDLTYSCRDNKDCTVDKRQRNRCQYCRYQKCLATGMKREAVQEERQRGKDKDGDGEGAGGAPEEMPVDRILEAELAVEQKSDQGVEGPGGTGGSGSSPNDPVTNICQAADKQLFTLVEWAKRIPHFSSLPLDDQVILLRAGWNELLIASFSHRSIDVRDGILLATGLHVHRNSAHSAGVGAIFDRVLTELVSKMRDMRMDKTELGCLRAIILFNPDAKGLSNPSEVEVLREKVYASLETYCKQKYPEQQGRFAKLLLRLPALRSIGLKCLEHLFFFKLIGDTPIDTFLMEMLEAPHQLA
Chain of Retinoic acid receptor RXR-alpha (Homo sapiens) (P19793 whole entry, looked up, the tested form may be a part): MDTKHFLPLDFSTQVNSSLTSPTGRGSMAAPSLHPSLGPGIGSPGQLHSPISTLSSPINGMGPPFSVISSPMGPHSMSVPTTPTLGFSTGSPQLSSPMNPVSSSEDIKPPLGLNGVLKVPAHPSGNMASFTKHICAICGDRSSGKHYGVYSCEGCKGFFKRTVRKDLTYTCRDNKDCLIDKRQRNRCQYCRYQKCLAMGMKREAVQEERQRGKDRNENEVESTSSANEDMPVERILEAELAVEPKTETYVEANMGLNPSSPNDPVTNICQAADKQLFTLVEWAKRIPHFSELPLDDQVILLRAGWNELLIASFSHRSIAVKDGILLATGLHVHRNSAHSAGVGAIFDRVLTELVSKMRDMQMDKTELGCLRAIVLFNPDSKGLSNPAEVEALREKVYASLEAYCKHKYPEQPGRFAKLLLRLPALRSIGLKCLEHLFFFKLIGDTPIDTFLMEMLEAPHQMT
Chain of E-selectin (Homo sapiens) (P16581 whole entry, looked up): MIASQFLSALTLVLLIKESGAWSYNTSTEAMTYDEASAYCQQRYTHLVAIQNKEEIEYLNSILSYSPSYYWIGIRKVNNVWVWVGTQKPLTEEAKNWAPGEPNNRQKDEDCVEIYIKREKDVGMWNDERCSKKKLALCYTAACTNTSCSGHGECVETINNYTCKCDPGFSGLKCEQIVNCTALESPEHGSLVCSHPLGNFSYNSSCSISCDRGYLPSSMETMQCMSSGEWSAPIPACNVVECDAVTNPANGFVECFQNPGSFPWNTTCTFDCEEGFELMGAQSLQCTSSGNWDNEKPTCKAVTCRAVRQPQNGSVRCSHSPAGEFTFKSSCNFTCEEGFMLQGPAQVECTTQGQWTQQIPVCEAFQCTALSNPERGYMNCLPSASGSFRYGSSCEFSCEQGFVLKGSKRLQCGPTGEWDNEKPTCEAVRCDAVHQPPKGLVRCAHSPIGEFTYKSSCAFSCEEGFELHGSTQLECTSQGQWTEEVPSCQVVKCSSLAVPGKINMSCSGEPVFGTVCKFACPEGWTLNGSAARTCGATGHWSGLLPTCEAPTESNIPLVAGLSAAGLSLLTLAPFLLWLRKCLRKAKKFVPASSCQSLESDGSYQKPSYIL

Turning to `FC(OC(F)(F)C(F)(F)C(F)(F)F)C(F)(F)F` (stereo not drawn), in [1], the compound was classed as inactive.
As for `FC(F)(F)C(F)(F)C(F)(F)C(F)(F)I`, the outcome in [1] and in experiment [2] was inactive.
For the compound `CCC1CO1` (stereo not drawn), the outcome in experiment [1], in [3] and in [2] was inactive.
As for `CC(C)CCOCCC(C)C`, the result in experiment [1] and in experiment [2] was inactive.
Regarding `CCCCCCC(C)(C)C(=O)O`, the result in [1] and in [3] was inactive.
As for `CCN(CC)CC`, the compound was called inactive in experiment [1], in experiment [3] and in [2].
In general, AC50 refers to the midpoint of the concentration-response curve, whichever way the signal moves. On to `CCCCCc1ccc(O)cc1`, for which the outcome in [4] and in [3] was inactive. Besides, the AC50 in [5] is 33.4 µM (active); in [6], 13.5 µM (active); in experiment [7], 23.8 µM (active); in experiment [8], 20 µM (active); in [9] it was 9.34 µM (active); in experiment [10], 11.6 µM (active). Also, the AC50 in [11] was 11.3 µM (active); in [12], 34.6 µM (active); in [13] it was 14.5 µM (active); in [14] it was 30.2 µM (active); in experiment [15], 12.1 µM (active); in experiment [16], 15.8 µM (active). The values for the AC50 in [17], in experiment [18] and in experiment [19] were 26 µM (active), 11.7 µM (active) and 20 µM (active), respectively.
Consider `CCO[Si](CCC1CCC2OC2C1)(OCC)OCC` (stereo not drawn), for which the compound was called inactive in experiment [1] and in [2].
As for `C=CC(=O)OCC(CO)(COCC(COC(=O)C=C)(COC(=O)C=C)COC(=O)C=C)COC(=O)C=C`, the call in [1], in [5] and in experiment [2] was inactive.
With `O=S(=O)(O)c1ccc2cc(O)ccc2c1`, the outcome in [4], in [5] and in experiment [3] was inactive.
